This is an account of results in ChEMBL document CHEMBL4513216, “Probing the Open Global Health Chemical Diversity Library for Multistage-Active Starting Points for Next-Generation Antimalarials” (ACS Infect Dis, 2020).

SMILES strings stand for the structures. Hit rate of the full screen: of about 69,000 compounds, about 8,600 (12%) showed an effect of 50% or more. Shown is part of a subset that was picked to be rich in strong results.

This assay relates to Plasmodium berghei. Nature of the assay: Screen against P. berghei liver stage (PbLuc), transformed with Luciferase, at 10uM. In kind it is functional, HepG2. The note with it: tested at 10 uM.
`O=c1[nH]c2nc(N3CCCCCC3)ncc2c(=O)n1-c1cccc(F)c1`: the INHIBITION was 21.7%.

Take `NC(=O)C1CCN(C(=O)CCn2c(C(F)(F)F)cc3cccnc32)CC1`: the INHIBITION is given as 1.5%.

For the compound `CN1CCOC(C)(C(=O)N2CCN(C3CCCC3)CC2)C1` (stereo unspecified), the INHIBITION is given as 32.8%.

Consider `CC(C)(C)c1cnc(CN2CCC(NC(=O)CC3CCCC3)CC2)o1`, for which the INHIBITION worked out at 28.7%.

In the case of `Cc1nc(-c2ccccc2)ccc1C(=O)N1CCn2c(C)nnc2C1`, the INHIBITION came out at -0.758%.

`Cc1sc(-n2cnnn2)c(C(=O)NC(C)C)c1C`: the INHIBITION is reported as 21.2%.

For `Cn1ncc2c1CN(Cc1cccnc1)CC2COCC1CC1` (stereo unspecified), the INHIBITION turned out to be 53.5%.

For `Cn1cccc1C(=O)N1CCC2(CC1)COC(COc1ccccn1)C2` (stereo unspecified), the INHIBITION is recorded as -8.19%.

Consider `CN1CCC(c2cccc(C(=O)N(C)C)n2)CC1`, for which the INHIBITION was determined as 16.5%.

Consider `CNC(=O)[C@@]12CCO[C@@H]1CCN(S(=O)(=O)c1ccccc1C)C2`, for which the INHIBITION stood at 6.6%.

On to `CC(=O)N1CCc2nnc(C3CCCCN3CC3CCCCC3)n2CC1` (stereo unspecified), for which the INHIBITION is reported as 42.4%.

With `CCC(=O)NC1CCCN(Cc2ccc(NC(C)=O)cc2)C1` (stereo unspecified), the INHIBITION was 27.6%.

In the case of `COc1cc(N2C[C@H]3CN(Cc4ccccn4)C[C@H]3C2)ncn1`, the INHIBITION was found to be 85.6%.

With `Cc1cccc(CN2C[C@@H]3COC[C@]3(COc3ccc(C#N)cn3)C2)n1`, the INHIBITION is on record as 6.8%.

With `O=C(NCCO)Nc1ccc(Cl)cc1-n1cccc1`, the INHIBITION stood at -6.91%.

In the case of `O=C(N[C@@H]1CN(Cc2cccc3[nH]ccc23)C[C@H]1O)c1cscn1`, the INHIBITION was -10.8%.

On to `CCn1c(C)cc(C(=O)N2CCc3nnc(N)cc3C2)c1C`, for which the INHIBITION is on record as 68.8%.

Take `CSCCCN1C[C@H](NC(=O)c2cnn(C)c2)[C@@H](C2CC2)C1`: the INHIBITION is recorded as 12.6%.

Turning to `CNC(=O)CCc1cc(C2CCCN2S(C)(=O)=O)nc(C)n1` (stereo unspecified), the INHIBITION is 6.33%.

For the compound `CN1CCC(Cc2cnc(CNC(=O)Cc3cccc(F)c3)cn2)CC1`, the INHIBITION worked out at 26.75%.

Turning to `CCC(NC(=O)c1cc(CC(C)C)nn1C)c1cc(C)ccn1` (stereo unspecified), the INHIBITION is -1.15%.

On to `CN(C)C(=O)CN1C[C@H]2CC[C@@H](C1)N(Cc1ccc3nsnc3c1)C2`, for which the INHIBITION is listed as 33.8%.

For the compound `CC(CNC(=O)Nc1ccc(F)cc1Br)N1CCOCC1` (stereo unspecified), the INHIBITION was 46.6%.

For the compound `c1cncc(CN2CCn3cc(Cn4cccn4)nc3C2)c1`, the INHIBITION is given as 31.7%.

With `COCCn1c(=O)n(Cc2cccc(F)c2F)c2cc(C(=O)O)ccc21`, the INHIBITION is on record as 55%.

As to `CCn1c(C)cc(C(=O)N2C[C@@H](C(=O)O)[C@H](c3ccccc3C)C2)c1C`, the INHIBITION is given as 0.33%.

With `O=C(c1cc2c(s1)CCC2)N1CCCC(c2cnccn2)C1` (stereo unspecified), the INHIBITION is given as -94%.

As to `c1cnnc(N2CCCC(NCc3nc(-c4ccco4)no3)C2)c1` (stereo unspecified), the INHIBITION was found to be 55.5%.

On to `CCc1nn(C)c(Cl)c1CN1C[C@H](NC(=O)CCO)[C@@H](C(C)C)C1`, for which the INHIBITION turned out to be 14.8%.

Turning to `CCn1nc(C)c2ncnc(NCCN3CCOCC3)c21`, the INHIBITION came to 21.7%.

On to `COc1cc(C(=O)N2CC3(CCNCC3)c3cc(Cl)ccc32)ccn1`, for which the INHIBITION is given as -17.1%.

Take `Cc1noc(C(C)SCc2ccccn2)n1` (stereo unspecified): the INHIBITION was 14.3%.

For the compound `Cc1cnn(CC2CCN(CC(O)CN3CCC(C)CC3)CC2)c1` (stereo unspecified), the INHIBITION is 30.4%.

With `N#CC1COCCN1C(=O)c1ccc2cc[nH]c2c1` (stereo unspecified), the INHIBITION is reported as 53.3%.

`CC(=O)N1CCCC1c1nnn2cc(-c3ccncc3)ccc12` (stereo unspecified): the INHIBITION amounted to 61.9%.

On to `COc1ccc(CN2CCO[C@H]3[C@H](Oc4ccccn4)CC[C@@H]32)cc1`, for which the INHIBITION is reported as 41.2%.

As to `COc1cccc(CCC2CCCCN2)c1` (stereo unspecified), the INHIBITION was 36%.

For the compound `CCN1CCN(C)C2(CCN(Cc3ccc(C)o3)CC2)C1=O`, the INHIBITION turned out to be -93.5%.

Regarding `Cc1nc(C)c(Cn2ccnc2-c2cc(CN(C)C)cs2)s1`, the INHIBITION is 30.9%.

As for `Cc1ccc(CC(=O)N2CC[C@@H]3CN(CCN(C)C)CCO[C@@H]3C2)cc1`, the INHIBITION is given as 47.8%.

Regarding `CCC(O)CN1CCN(C(=O)CCSC)CC1` (stereo unspecified), the INHIBITION stood at 68.2%.

Take `COc1ccsc1C(=O)N1CCCC(n2nc(C)cc2C)C1` (stereo unspecified): the INHIBITION came out at -5.25%.

`CSCc1cccc(S(=O)(=O)NCc2cnn(C)c2C)c1`: the INHIBITION is on record as 78.3%.

Turning to `COc1ncccc1CN1C[C@@H]2COC[C@]2(CNC(=O)c2ccno2)C1`, the INHIBITION is recorded as 29%.

In the case of `O=C1CC[C@H]2CN(Cc3cccnc3)CC[C@H]2N1CCc1c[nH]cn1`, the INHIBITION is recorded as 23.9%.

Take `CC(=O)N1CCn2c(nnc2C2CCCCN2C(C)=O)C1` (stereo unspecified): the INHIBITION was determined as -55%.

Regarding `CS(=O)(=O)c1cc(Cl)cnc1C1CCN(C(=O)C2CC2)CC1`, the INHIBITION was 15.49%.

With `Cn1cccc1C(=O)NCc1cn2c(n1)CN(Cc1ccccn1)CC2`, the INHIBITION is -37.6%.

With `CCCNCc1ccc(-c2cc(N)nc3[nH]ccc23)cc1`, the INHIBITION is given as 19.7%.

In the case of `COC(=O)c1cccc(C(=O)N2CCCCC2CCn2ccnc2C)c1` (stereo unspecified), the INHIBITION stood at 17.3%.

Take `Cc1c(CN2CCc3nc4sccc4c(=O)n3CC2)cnn1C`: the INHIBITION is -12.4%.

Regarding `Cc1noc(CNC(=O)N2CCN(c3nc(C)c(C)s3)CC2)n1`, the INHIBITION was determined as 10.5%.

As to `Cc1cc(-c2nn(C)c(Cl)c2CN2CCC3(CC2)[C@H](O)C[C@@H]3O)no1`, the INHIBITION stood at 50.3%.

With `OCCn1nccc1C1CCN(Cc2nc(C3CC3)no2)CC1`, the INHIBITION is 33.7%.

As to `Cn1cc(-c2ncnc3c2CCN(C(=O)c2cscn2)CC3)cn1`, the INHIBITION was 14.6%.

Take `CC(C)[C@@H]1CN(C(=O)NCCc2ccccc2)C[C@H]1NS(=O)(=O)N(C)C`: the INHIBITION worked out at 41.3%.
